ClpP mod – qHTS Assay for Activators of ClpP. ATP-dependent Clp protease proteolytic subunit (Bacillus subtilis (strain 168)), P80244. purified B. subtilis ClpP, FRET peptide cleavage, 20 min. Potency, µM (titrated, usually from 57.5 µM), inactives show at the highest dose activity change, negative = active. hit rate 1.9% among 340,000. AID 651965, 2013; active = well fitted falling curve with a large enough effect; inconclusive = small, poorly fitted or top-dose-only effect; inactive = no such curve, though single readings can be large or run the other way; note: the source files actives as falling curves though it sought activators and does not explain the sign; nearly all actives have a fitted effect of over 65% in size
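Buffer: 100 mM Tris/HCl pH8, 100 mM KCl, 0.05% low protease BSA, 2.5% glycerol, 0.01% Tween-20. ClpP 10 microg/mL final; 20 min RT; delta FRET normalized to ADEP and DMSO controls.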
GLP-1R inv ag – GLP-1 receptor (human) inverse agonism; Potency, µM (series often up to 38.3 µM), for inactives: top-dose activity change, negative = inhibition, hits mostly inhibitors; HEK293 GLP-1R CRE-luciferase, luminescence, 24 h; GLP-1R form is constitutively active; hit rate 1.6% among 410,000; P43220; note: % is set by controls: 0 for no effect and ±100 for the full control effect; nearly all actives have a fitted effect of over 55% in size
Target sequence (P43220 whole entry, looked up): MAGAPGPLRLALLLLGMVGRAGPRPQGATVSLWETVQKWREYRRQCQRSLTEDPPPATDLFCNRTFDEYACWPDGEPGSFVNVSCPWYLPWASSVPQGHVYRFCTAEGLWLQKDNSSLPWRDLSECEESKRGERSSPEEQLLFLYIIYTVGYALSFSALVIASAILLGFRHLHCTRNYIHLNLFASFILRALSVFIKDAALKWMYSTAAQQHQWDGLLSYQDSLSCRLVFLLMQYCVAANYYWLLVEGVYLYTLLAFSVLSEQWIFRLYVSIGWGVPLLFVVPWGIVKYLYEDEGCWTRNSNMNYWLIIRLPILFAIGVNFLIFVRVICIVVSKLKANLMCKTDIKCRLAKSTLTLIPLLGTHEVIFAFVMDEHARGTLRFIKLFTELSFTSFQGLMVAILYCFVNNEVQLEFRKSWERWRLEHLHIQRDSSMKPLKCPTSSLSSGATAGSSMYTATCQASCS
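HEK293 cells stably co-expressing constitutively active GLP-1R and a cAMP-responsive luciferase reporter were seeded in DMEM with 10% Nu serum, given compounds after 12 h, and incubated 24 h at 37 deg C. Luminescence was then read.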
GLP-1R agonist – GLP-1 receptor (human) agonism; P43220; HEK293 GLP-1R CRE-luciferase, luminescence, 4-6 h; cells express a hypersensitive GLP-1R form; Potency, µM (top dose mostly 45.6 µM), inactives show top-dose activation, usual class: activators; hit rate 0.007% among 380,000; AID 624172; note: % of control where 0% means no effect
GLP1R cytotox – cytotoxicity counter-screen for GLP-1 receptor inverse agonists; HEK293 cAMP-luciferase reporter cells, luminescence, 24 h; Potency, µM (top dose mostly 38.3 µM), without a hit: at the top dose activity change, negative = inhibition, most hits filed as inhibitors; hit rate 0.13% among 410,000;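 note: loss of luciferase light is scored as toxicity; % is set by controls: 0 for no effect and ±100 for the full control effect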
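Compound-treated cells are incubated 24 hr at 37 deg C under 5% CO2 after a 12 hour attachment period, then luciferase detection reagent is added and luminescence is measured following 12 min at room temperature; lowered signal indicates toxicity.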
The depositor's hits bear a star; ? = inconclusive; · = not tested or not shown. This is a sample that favours compounds with a hit; in the whole collection about 3.2% have one here. Unless noted, calls come from the whole dose curve; as a rule, active = well fitted curve in the direction sought with a large enough effect; inconclusive = small, poorly fitted or top-dose-only effect, or another doubt; inactive = no such curve, though single readings can be large; an effect the other way counts as inactive or inconclusive. Potency is the fitted concentration of half-maximal effect.

SMILES	ClpP mod	GLP-1R inv ag	GLP-1R agonist	GLP1R cytotox
COc1ccc(Cc2nnc(NC(=O)Cc3cccs3)s2)cc1OC	28µM*	47%	-6%	4%
O=C(NCCN1CCN(c2cccc(Cl)c2)CC1)Nc1ccccc1C(F)(F)F	-1%	?	·	1%
CCN1CCCC1Cn1cnc2c([nH]c3cccc(Cl)c32)c1=O (centres undefined)	32µM*	?	-1%	?
CCOc1ccc(C(=O)NCCc2sc(-c3ccc(F)cc3)nc2C)cc1	25µM*	-16%	·	1%
COCCCNc1oc(-c2ccc(COc3ccc(Cl)cc3)o2)nc1C#N	32µM*	-25%	·	-11%
c1ccc(Nc2nc(-c3ccccn3)cs2)cc1	-23%	5.6µM*	11%	3.2µM*
CCSc1cc(N2CC(C)OC(C)C2)nc(-c2ccccc2Cl)n1 (centres undefined)	-3%	10µM*	18%	7%
C/C=C/c1ccc(OCCCNCC(C)O)c(OC)c1 (centres undefined)	-2%	5.6µM*	0%	-12%
COc1ccc(CCNc2ncnc3c2c(-c2ccccc2)cn3-c2ccc(F)cc2)cc1OC	?	?	·	-5%
Cn1cc(-c2nc3ccccc3[nH]2)c2ccccc21	28µM*	?	6%	-20%
CC(C)(C)n1ncc2c(=O)n(Cc3c(F)cccc3Cl)cnc21	1%	2.5µM*	12%	-4%
CC(C)CNC(=O)[C@H]1N2C(=O)c3ccccc3C2SC1(C)C (some centres undefined)	28µM*	-14%	1%	-4%
O=[N+]([O-])c1ccc(NCCCNS(=O)(=O)c2ccc(Cl)cc2)c(Cl)c1	1%	11µM*	-2%	10%
COC(CNC(=O)CNC(=S)N(Cc1ccccc1)Cc1cccs1)OC	·	-28%	0%	-4%
CCN(CC)CCCNC(=O)c1ccc2c(c1)NC(=O)C(CS(=O)(=O)Cc1cccc(Br)c1)N2 (centres undefined)	3.5µM*	-7%	·	-2%
CCOC(=O)c1cc(-c2ccccc2)n(CCCC(=O)Nc2cccc(C)c2)c1C	-3%	?	·	1%
Nc1nc(NCCc2ccccc2)c2[nH]cnc2n1	-1%	·	·	·
O=C(NNC(=O)c1cc(-c2ccc(Cl)cc2Cl)nc2ccccc12)Nc1ccccc1	-1%	2.8µM*	-20%	9%
CN(C)S(=O)(=O)Oc1ccc(Cl)cc1C(=O)Nc1cccc(C(F)(F)F)c1	0%	-23%	11%	-17%
CC(C)(C)CC(C)(C)N=C1Nc2ccc([N+](=O)[O-])cc2N[C@]12C[C@H]1CCCC(=O)N3CC[C@@H](C2)[C@@H]13	4%	·	·	·
N#Cc1cn(Cc2ccccc2)c2ccccc12	-2%	11µM*	6%	11%
O=C(Nc1ccc2oc(-c3ccccc3F)nc2c1)c1ccc2c(c1)OCCO2	28µM*	0%	-14%	?
O=C(Cn1c(-c2cccs2)cc2ccccc21)NCc1ccccc1Br	32µM*	?	·	11%
CCC(Sc1nc2cc3c(cc2c(=O)n1CCCCCC(=O)NCc1ccc2c(c1)OCO2)OCO3)C(=O)NCCCOC (centres undefined)	2%	1%	·	-8%
CO/N=C(\C(=O)N[C@@H]1C(=O)N2C(C(=O)OCOC(=O)C(C)(C)C)=C(C)CS[C@H]12)c1csc(N)n1	·	·	-5%	·
SMILES	ClpP mod	GLP-1R inv ag	GLP-1R agonist	GLP1R cytotox
CCOc1ccc(C2Nc3c(C)cccc3-c3cc(C)nn32)cc1 (centres undefined)	4%	?	·	-1%
Cc1cc(C(F)(F)F)cc(NNC(=O)NC(=O)c2c(F)cccc2Cl)n1	·	11µM*	20%	-1%
COC(=O)Cn1c(=NC(=O)c2cccc(OC)c2)sc2cc(OC)ccc21	25µM*	8%	2%	64%
CCN1CCN(CC(=O)Nc2sc3c(c2C#N)CCC(C)C3)CC1 (centres undefined)	-1%	2µM*	3%	-9%
Cc1c(-c2nsc(NC(=O)c3cccs3)n2)nnn1-c1ccc(F)cc1	-22%	-15%	·	-13%
Cc1nn(C(C)C(=O)NC2CCC(C)CC2)c(=O)c2c1sc1ccccc12 (centres undefined)	-14%	3%	·	2%
CCOC(=O)C[C@H]1c2cc(F)ccc2S(=O)(=O)N1Cc1cc(OC)c(OC)c(OC)c1	2%	·	·	·
COc1cc(OC)c(NC(=O)N2CCOCC2)cc1Cl	28µM*	12%	-2%	0%
CC1=C(c2ccc(C)c(C)c2)S(=O)(=O)N=C1N1CCC(C(=O)NCc2ccc(C)o2)CC1	-2%	-4%	·	-6%

Compound activity deposited in PubChem BioAssay by National Center for Advancing Translational Sciences (NCATS).
